Laboratory results published in PubChem BioAssay AID1035470 (Broad Institute, 2014).
The campaign covered roughly 1,800 compounds. Fewer than 10 were called active. Another 16% or so got no clear call; they are omitted.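 How the source made its calls: active means compound lowering the normal-ribosome reporter at least twice as much as the humanized-ribosome reporter, growth loss under a set limit; inconclusive means no clear call, values can overlap the other calls; inactive means the rest.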 Not all results are given here. Entries with a potency or affinity are not part of this list.

Assay: E. coli strain growth, wild-type against G2058 humanized RFP mutant – G2058 mutant RFP vs wild-type GFP, cherry-pick, two tests, dose response (AID 1035470)
Conditions: E. coli WT-GFP vs G2058-humanized RFP, fluorescence, 24 h; series mostly up to 50 µM; activity change, negative = inhibition: at the top concentration
In the case of `S=c1[nH]nc(-c2ccc3ccccc3n2)n1-c1ccc2c(c1)OCCO2`, the “activity change, negative = inhibition” value is reported as -7.71 (inactive). With `Cc1ccnc(NS(=O)(=O)c2ccc(NC(=O)c3ccc4c(c3)OCCO4)cc2)n1` the “activity change, negative = inhibition” value was -9.76 (inactive). With `COc1ccc(OC)c(-c2nn(-c3ccccc3)cc2C(=O)N2CCc3ccccc3C2)c1` the “activity change, negative = inhibition” value was -18.4 (inactive). With `Cc1c(Cc2ccccc2)sc(NC(=O)Cc2ccccc2)c1C(N)=O` the “activity change, negative = inhibition” value was -0.013 (inactive). With `COC(=O)c1sccc1NC(=O)CNC(=O)c1ccccc1` the “activity change, negative = inhibition” value was -7.99 (inactive). With `O=C(Cc1c(F)cccc1Cl)N(Cc1ccccc1)c1ccccn1` the “activity change, negative = inhibition” value was -16.8 (inactive). In the case of `Cc1ccoc1C(=O)Nc1ccc2ccccc2c1`, the “activity change, negative = inhibition” value is reported as -10.1 (inactive). With `Cc1cc(CNC(=O)c2cc(-c3ccccc3)nc3ccccc23)nn1C` the “activity change, negative = inhibition” value was -1.97 (inactive). For `Cc1cccc(-c2nsc(SCC(=O)NCC3CCCO3)n2)c1` (centres undefined), the “activity change, negative = inhibition” value was -11.8 (inactive). With `Cc1ccc2nc(N(CCN(C)C)C(=O)C3CCN(S(=O)(=O)c4cccs4)CC3)sc2c1` the “activity change, negative = inhibition” value was 4.53 (inactive). For `COc1ccc(-c2csc(NC(=O)c3ccoc3C)n2)cc1`, the “activity change, negative = inhibition” value was -22.7 (inactive). In the case of `CCC1CCCCN1C(=O)CSc1nnc(-c2cccc(Cl)c2)o1` (centres undefined), the “activity change, negative = inhibition” value is reported as -21.8 (inactive). For `CCc1nc2ccccc2c(C(=O)OCC(=O)NC(=O)c2cccn2C)c1C`, the “activity change, negative = inhibition” value was -6.91 (inactive). In the case of `Cc1ccc(Cc2c(-c3ccc(C#N)cc3)nc3ccc(Br)cn23)cc1`, the “activity change, negative = inhibition” value is reported as -5.11 (inactive). For `CCOC(=O)c1cnc2ccc(OCC)cc2c1NCCCN1CCOCC1`, the “activity change, negative = inhibition” value was -9.57 (inactive). For `CCOC(=O)C(CC)Sc1cc(C)nc2ccc(OC)cc12` (centres undefined), the “activity change, negative = inhibition” value was -16.2 (inactive). In the case of `COc1ccc(C(=O)COc2ccc(F)cc2)c(O)c1`, the “activity change, negative = inhibition” value is reported as -7.68 (inactive). For `Cc1cccc(-c2cc3nc4c(c(N5CCOCC5)n3n2)CCCC4)c1`, the “activity change, negative = inhibition” value was -4.46 (inactive). With `Cc1cccc(NS(=O)(=O)c2cc3c(cc2C)NC(=O)CO3)c1` the “activity change, negative = inhibition” value was -4.25 (inactive). With `Cc1cccc(OCCn2c(=O)oc3ccc(C)cc32)c1` the “activity change, negative = inhibition” value was -7.06 (inactive). For `CC(=O)Nc1cccc(NC(=O)CCN2C(=O)c3ccccc3S2(=O)=O)c1`, the “activity change, negative = inhibition” value was -6.12 (inactive). In the case of `c1cncc(-c2nc3cc4ccccc4cc3[nH]2)c1`, the “activity change, negative = inhibition” value is reported as -15.5 (inactive). In the case of `Cc1ccccc1S(=O)(=O)c1cc2ccccc2nc1N`, the “activity change, negative = inhibition” value is reported as -9.42 (inactive). For `COc1ccccc1-c1noc2ncnc(Nc3ccccc3C)c12`, the “activity change, negative = inhibition” value was -8.79 (inactive). In the case of `COc1ccccc1Cc1c(-c2ccc(F)cc2)nc2ccc(Br)cn12`, the “activity change, negative = inhibition” value is reported as -0.955 (inactive). For `COc1ccc(-c2nc(C3CCCCC3)no2)cc1OC`, the “activity change, negative = inhibition” value was -15.4 (inactive). With `c1ccc(Sc2ncnc3ccccc23)cc1` the “activity change, negative = inhibition” value was -5.5 (inactive). For `COc1cccc(NC(=O)C(C)SCc2ccccc2)c1` (centres undefined), the “activity change, negative = inhibition” value was -14.7 (inactive). In the case of `Cc1cc(Br)ccc1NC(=O)c1ccco1`, the “activity change, negative = inhibition” value is reported as 0.378 (inactive). In the case of `O=C(CSCc1cnn(-c2ccccc2)c1-n1cccc1)NCc1cccnc1`, the “activity change, negative = inhibition” value is reported as -6.66 (inactive). In the case of `O=C(Nc1ccc(Cl)c(Cl)c1)c1ccc(Cl)c(Cl)c1`, the “activity change, negative = inhibition” value is reported as -12.7 (inactive). For `O=[N+]([O-])c1ccc2nc(-c3ccccc3[N+](=O)[O-])[nH]c2c1`, the “activity change, negative = inhibition” value was -1.6 (inactive). For `O=c1c2ccccc2nc(SCc2ccccc2)n1CC1CCCO1` (centres undefined), the “activity change, negative = inhibition” value was -15.1 (inactive). In the case of `CCOCCCNC(=O)C(NC(=O)c1ccccc1O)c1ccc(C)cc1` (centres undefined), the “activity change, negative = inhibition” value is reported as -14.3 (inactive). In the case of `COc1ccc(Nc2nc(N)c([N+](=O)[O-])c(N3CCCC3)n2)cc1`, the “activity change, negative = inhibition” value is reported as 2.69 (inactive). For `CS(=O)(=O)c1ccc(Cl)c(NC(=O)CSc2nncn2-c2ccccc2)c1`, the “activity change, negative = inhibition” value was -10.3 (inactive). In the case of `c1ccc(CSCc2ccccc2)cc1`, the “activity change, negative = inhibition” value is reported as -7.54 (inactive). For `O=C(Nc1ccc(Cl)c(Cl)c1)N[C@@H]1CC[C@@H](CCn2cc(C3CCCCC3)nn2)O[C@H]1CO`, the “activity change, negative = inhibition” value was -14.9 (inactive). For `CCOc1ccc(NC(=O)CCc2nnc3ccc(N4CCC(C)CC4)nn23)cc1`, the “activity change, negative = inhibition” value was -4.54 (inactive). For `Cc1csc(SCc2nc3scc(-c4ccccc4)c3c(=O)[nH]2)n1`, the “activity change, negative = inhibition” value was -4.09 (inactive). With `CC(C)(C)c1ccc2c(c1)C(c1ccc3c(c1)OCO3)CC(=O)O2` (centres undefined) the “activity change, negative = inhibition” value was -8.87 (inactive). In the case of `Cc1ccccc1Nc1c(-c2cccnc2)nc2ccc(Br)cn12`, the “activity change, negative = inhibition” value is reported as 6.1 (inactive). For `CC1(CCC(=O)N2CCCC(N3CCN(c4ccc(F)cc4)CC3)C2)CC1` (centres undefined), the “activity change, negative = inhibition” value was -9.89 (inactive). With `C=CCn1c(C)cc(C(=O)CSc2nnc(C3CC3)n2C2CC2)c1C` the “activity change, negative = inhibition” value was -7.34 (inactive). With `c1ccc(-c2sc3ccccc3c2-c2ccc(OCCN3CCCCC3)cc2)cc1` the “activity change, negative = inhibition” value was -14.3 (inactive). For `CN(C(=O)COC(=O)CSc1ccc(C(N)=O)cc1[N+](=O)[O-])C1CCCCC1`, the “activity change, negative = inhibition” value was 4.54 (inactive). With `CC(C)OCCCNC(=O)c1ccc(CS(=O)(=O)c2cccc(C(F)(F)F)c2)o1` the “activity change, negative = inhibition” value was -6.78 (inactive). For `COc1ccc(C(=O)Nc2cccc3ccccc23)cc1`, the “activity change, negative = inhibition” value was -12.3 (inactive). With `CCS(=O)(=O)N1CCN(c2ccc([N+](=O)[O-])c(NCC3CCCO3)c2)CC1` (centres undefined) the “activity change, negative = inhibition” value was 2.49 (inactive). In the case of `Cc1nn(S(=O)(=O)c2ccc(Cl)cc2)c(C)c1Sc1ccc([N+](=O)[O-])cc1`, the “activity change, negative = inhibition” value is reported as 2.39 (inactive). With `C[C@@H]1CN([C@@H](C)CO)C(=O)c2cc(NC(=O)Nc3cccc4ccccc34)ccc2O[C@@H](C)CCCCO[C@@H]1CN(C)C(=O)CCCN(C)C` the “activity change, negative = inhibition” value was -4.58 (inactive). In the case of `O=C(COC(=O)C1CC2C=CC1C2)NCCc1ccccc1` (centres undefined), the “activity change, negative = inhibition” value is reported as 12.8 (inactive). With `O=C(CN1CCCCC1)Nc1ccccc1-c1ccccc1` the “activity change, negative = inhibition” value was -10.8 (inactive). With `CN(Cc1ccc(Cl)s1)C(=O)CNC(=O)CNC(=O)c1ccc(Cl)cc1Cl` the “activity change, negative = inhibition” value was 3.86 (inactive).
